Results as given in the supplement of paper PMC13094657.
± gives the standard deviation of the averaged measurements.

Columns and labels:
MDA-MB-231 [1] = experiment: cell viability relative to vehicle unstimulated control (fraction); higher = more viable cells; details: pre-treatment time: 18 h then 24 h IFNg/TNF
MDA-MB-231 [2] = experiment: kynurenine production, fold change vs DMSO IFNg/TNF control; higher = more kynurenine produced (less inhibition); details: pre-treatment time: 18 h then 24 h IFNg/TNF
Method in brief: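 In 96-well plates, MDA-MB-231 cells (7 × 10^4/well) were given 24 h to settle, pre-treated for 18 h with each natural product in 0.1% DMSO, and stimulated for 24 h with IFNγ (1 U/ml) and TNF (6.25 ng/ml) at 37°C. Supernatants were processed with trichloroacetic acid and p-dimethylaminobenzaldehyde and read at 492 nm against 0–100 μM standards. In the first screening round, kynurenine production, as fold change over same-plate cytokine-stimulated vehicle wells, was averaged over duplicate plates.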
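For cell viability relative to vehicle unstimulated control in this document: viability of the cells left after supernatant collection, read with Deep Blue dye added for 4 h, as absorbance at 570 nm minus 600 nm.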

Row | SMILES | cell viability (MDA-MB-231 [1]) | kynurenine production (MDA-MB-231 [2])
1 | CC1(C)C2CC=C(C=O)C1C2 (single isomer, unassigned; (-)) [(-)-Myrtenal] (compound dose: 10 uM) | 0.988 ± 0.056 | 0.941 ± 0.084
2 | C=C1C=CC(C(C)C)CC1 (stereo not drawn) [β-Phellandrene] (compound dose: 10 uM) | 0.99 ± 0.038 | 0.832 ± 0.18
3 | C=C(C)[C@@H]1CC=C(C)C(=O)C1 [L(-)-carvone] (compound dose: 10 uM) | 0.965 ± 0.069 | 0.974 ± 0.049
4 | CC1=CC23C(=O)C(C=C4COC(C)(C)OC4C2(O)C1O)C1C(CC3C)C1(C)C (stereo not given) [Ingenol-5,20-acetonide] (compound dose: 10 uM) | 0.948 ± 0.042 | 1.07 ± 0.082
5 | CC1OC2OC3C(OCC(O)C3O)OC(=O)C34CCC(C)(C)CC3C3=CCC5C6(C)CC(O)C(OC7OC(CO)C(O)C(O)C7OC7OCC(OC(=O)CC(C)(O)CC(=O)OC1C(OC1OCC(O)C(O)C1O)C2O)C(O)C7O)C(C)(CO)C6CCC5(C)C3(C)CC4O (stereo not given) [Tubeimoside II] (compound dose: 10 uM) | 0.387 ± 0.0057 | 0.21 ± 0.0034
6 | C=C(C)[C@H]1C=C[C@@](C)(O)CC1 [cis-Isolimonenol] (compound dose: 10 uM) | 0.972 ± 0.02 | 0.813 ± 0.11
7 | CC(=O)O[C@@H]1C[C@H](O)[C@@]23CO[C@@H](O)[C@]1(C)[C@@H]2C[C@@H](O)[C@]1(C)[C@@H]3C(=O)[C@H](OC(C)=O)[C@@]2(C)[C@H](c3ccoc3)C[C@H]3O[C@]321 [Toosendanin] (compound dose: 10 uM) | 0.858 ± 0.056 | 0.206 ± 0.03
8 | C[C@@H]1O[C@@H](O[C@H]2[C@H](OC(=O)[C@]34CCC(C)(C)C[C@H]3C3=CC[C@@H]5[C@@]6(C)C[C@H](O)[C@H](O[C@@H]7O[C@H](CO)[C@@H](O)[C@H](O)[C@H]7O)[C@](C)(CO)[C@@H]6CC[C@@]5(C)[C@]3(C)CC4)O[C@H](CO)[C@@H](O[C@@H]3OC[C@@H](O)[C@H](O)[C@H]3O)[C@@H]2O[C@@H]2OC[C@](O)(CO)[C@H]2O)[C@H](O)[C@H](O)[C@H]1O [Polygalasaponin V] (compound dose: 10 uM) | 0.992 ± 0.027 | 0.803 ± 0.068
9 | C=CCC(=NOS(=O)(=O)O)S[C@@H]1O[C@H](CO)[C@@H](O)[C@H](O)[C@H]1O (stereo in doubt) [Sinigrin] (compound dose: 10 uM) | 0.933 ± 0.014 | 1.04 ± 0.14
10 | CC(=O)OC(C)(C)CCC(=O)[C@](C)(O)[C@H]1[C@H](O)C[C@@]2(C)[C@@H]3CC=C4[C@@H](C[C@H](O)[C@@H](O)C4(C)C)[C@]3(C)C(=O)C[C@]12C [Cucurbitacin IIa] (compound dose: 10 uM) | 0.939 ± 0.036 | 0.778 ± 0.07
11 | C=CC(=C)CCC=C(C)C [Myrcene] (compound dose: 10 uM) | 1.02 ± 0.055 | 0.867 ± 0.1
12 | C[C@]1(O)C[C@@H](O)[C@]2(O)C=CO[C@@H](O[C@H]3O[C@H](CO)[C@@H](O)[C@H](O)[C@H]3O)[C@@H]21 [Harpagide] (compound dose: 10 uM) | 1.02 ± 0.016 | 0.747 ± 0.068
13 | CC(C)(O[C@@H]1O[C@H](CO)[C@@H](O)[C@H](O)[C@H]1O)[C@@H]1CC[C@](C)([C@H]2[C@@H](O)C[C@@]3(C)[C@@H]4C[C@H](O)[C@H]5C(C)(C)[C@@H](O[C@@H]6OC[C@@H](O)[C@H](O)[C@H]6O)CC[C@@]56C[C@@]46CC[C@]23C)O1 [Isoastragaloside IV] (compound dose: 10 uM) | 0.924 ± 0.083 | 1.23 ± 0.33
14 | C=C1CC[C@@H]2[C@](C)(CO)[C@H](O)CC[C@@]2(C)[C@@H]1/C=C/C1=CCOC1=O [14-Deoxy-11,12-didehydroandrographolide] (compound dose: 10 uM) | 0.857 ± 0.047 | 0.921 ± 0.095
15 | C=C1C[C@@]23CC[C@H]4[C@@](C)(CCC[C@@]4(C)C(=O)O[C@@H]4O[C@H](CO)[C@@H](O)[C@H](O[C@@H]5O[C@H](CO)[C@@H](O)[C@H](O)[C@H]5O)[C@H]4O[C@@H]4O[C@H](CO)[C@@H](O)[C@H](O)[C@H]4O)[C@@H]2CC[C@]1(O[C@@H]1O[C@H](CO)[C@@H](O)[C@H](O[C@@H]2O[C@H](CO)[C@@H](O)[C@H](O)[C@H]2O)[C@H]1O[C@@H]1O[C@H](CO)[C@@H](O)[C@H](O)[C@H]1O)C3 [Rebaudioside M] (compound dose: 10 uM) | 0.939 ± 0.012 | 0.742 ± 0.12
